# “And” between values parts separate entries of the source, which are not always exact repeats. Equal entries are not always repeated. In all, about 5,500 compounds went through this assay and about 2,000 (36%) were called active. Inconclusive results (about 18%) are left out. Cut-off read from the data, not from the text of the source: active = normalized growth mostly below about 0.91 (no sharp cut-off); inconclusive = no clear call, values can overlap the other calls; inactive = mostly above about 0.92. The list shows a part of the results.
# Test: chemical genetic growth profiling, strain panel (AID 1159580);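 note: tested at 20 µM; growth read once vehicle control cultures reached saturation at 30 °C; 1 = growth at the plate median or of vehicle wells; lower values mean less growth of the strain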
# Details: S. cerevisiae deletion strains, growth OD
structure (smiles),measurement,setting,value
COc1ccc(-c2cc(=O)c3c(OC(C)=O)cc(OC(C)=O)cc3o2)cc1,normalized growth,"locus YAL013W, strain DEP1, stronger effect = lower value",0.955 (inactive)
same,normalized growth,"locus YAL021C, strain ccr4, stronger effect = lower value",0.947 (inactive)
same,normalized growth,"locus YAL026C, strain drs2, stronger effect = lower value",1.01 (inactive)
same,normalized growth,"locus YAL030W, strain snc1, stronger effect = lower value",0.99 (inactive)
same,normalized growth,"locus YBL061C, strain skt5, stronger effect = lower value",0.974 (inactive)
same,normalized growth,"locus YBR009C, strain hhf1, stronger effect = lower value",0.972 (inactive)
same,normalized growth,"locus YBR021W, strain FUR4, stronger effect = lower value",0.916 (inactive)
same,normalized growth,"locus YBR023C, strain chs3, stronger effect = lower value",0.972 (inactive)
same,normalized growth,"locus YBR171W, strain sec66, stronger effect = lower value",0.996 (inactive)
same,normalized growth,"locus YBR229C, strain ROT2, stronger effect = lower value",0.982 (inactive)
same,normalized growth,"locus YBR231C, strain swc5, stronger effect = lower value",0.922 (inactive)
same,normalized growth,"locus YBR279W, strain paf1, stronger effect = lower value",0.988 (inactive)
same,normalized growth,"locus YCL011C, strain gbp2, stronger effect = lower value",0.989 (inactive)
same,normalized growth,"locus YCL016C, strain dcc1, stronger effect = lower value",0.991 (inactive)
same,normalized growth,"locus YCL029C, strain bik1, stronger effect = lower value",0.958 (inactive)
same,normalized growth,"locus YCL061C, strain MRC1, stronger effect = lower value",0.989 (inactive)
same,normalized growth,"locus YCL069W, strain vba3, stronger effect = lower value",0.983 (inactive)
same,normalized growth,"locus YCR088W, strain abp1, stronger effect = lower value",0.996 (inactive)
same,normalized growth,"locus YDL005C, strain med2, stronger effect = lower value",0.991 (inactive)
same,normalized growth,"locus YDL035C, strain GPR1, stronger effect = lower value",0.975 (inactive)
same,normalized growth,"locus YDL040C, strain nat1, stronger effect = lower value",0.986 (inactive)
same,normalized growth,"locus YDL074C, strain BRE1, stronger effect = lower value",0.861 (inactive)
same,normalized growth,"locus YDL101C, strain DUN1, stronger effect = lower value",0.958 (inactive)
same,normalized growth,"locus YDL134C, strain PPH21, stronger effect = lower value",0.956 (inactive)
same,normalized growth,"locus YDL185W, strain tfp1, stronger effect = lower value",0.93 (inactive)
same,normalized growth,"locus YDL192W, strain arf1, stronger effect = lower value",0.965 (inactive)
same,normalized growth,"locus YDR001C, strain nth1, stronger effect = lower value",0.987 (inactive)
same,normalized growth,"locus YDR069C, strain doa4, stronger effect = lower value",0.981 (inactive)
same,normalized growth,"locus YDR101C, strain arx1, stronger effect = lower value",1 (inactive)
same,normalized growth,"locus YDR137W, strain rgp1, stronger effect = lower value",0.934 (inactive)
same,normalized growth,"locus YDR150W, strain NUM1, stronger effect = lower value",0.976 (inactive)
same,normalized growth,"locus YDR159W, strain sac3, stronger effect = lower value",0.974 (inactive)
same,normalized growth,"locus YDR162C, strain NBP2, stronger effect = lower value",0.948 (inactive)
same,normalized growth,"locus YDR195W, strain ref2",1 (inactive)
same,normalized growth,"locus YDR297W, strain sur2, stronger effect = lower value",0.98 (inactive)
same,normalized growth,"locus YDR318W, strain mcm21, stronger effect = lower value",0.936 (inactive)
same,normalized growth,"locus YDR334W, strain swr1, stronger effect = lower value",0.987 (inactive)
same,normalized growth,"locus YDR335W, strain msn5, stronger effect = lower value",0.995 (inactive)
same,normalized growth,"locus YDR388W, stronger effect = lower value",0.973 (inactive)
same,normalized growth,"locus YDR392W, strain spt3, stronger effect = lower value",0.646 (active)
same,normalized growth,"locus YDR502C, strain sam2, stronger effect = lower value",0.94 (inactive)
same,normalized growth,"locus YEL003W, strain gim4, stronger effect = lower value",0.968 (inactive)
same,normalized growth,"locus YEL037C, strain rad23, stronger effect = lower value",1 (inactive)
same,normalized growth,"locus YEL061C, strain CIN8 (second series), stronger effect = lower value",0.991 (inactive)
same,normalized growth,"locus YEL061C, strain CIN8, stronger effect = lower value",0.982 (inactive)
same,normalized growth,"locus YER015W, strain faa2, stronger effect = lower value",0.97 (inactive)
same,normalized growth,"locus YER016W, strain bim1, stronger effect = lower value",0.991 (inactive)
same,normalized growth,"locus YER110C, stronger effect = lower value",0.95 (inactive)
same,normalized growth,"locus YER111C, strain swi4, stronger effect = lower value",1 (inactive)
same,normalized growth,"locus YER155C, strain BEM2 (second series), stronger effect = lower value",0.846 (active)
same,normalized growth,"locus YER155C, strain BEM2, stronger effect = lower value",0.942 (inactive)
same,normalized growth,"locus YER167W, strain BCK2, stronger effect = lower value",0.993 (inactive)
same,normalized growth,"locus YFR010W, strain ubp6, stronger effect = lower value",1 (inactive)
same,normalized growth,"locus YGL078C, strain dbp3, stronger effect = lower value",0.961 (inactive)
same,normalized growth,"locus YGL086W, strain mad1, stronger effect = lower value",0.976 (inactive)
same,normalized growth,"locus YGL167C, strain pmr1, stronger effect = lower value",0.992 (inactive)
same,normalized growth,"locus YGL173C, strain kem1, stronger effect = lower value",0.982 (inactive)
same,normalized growth,"locus YGL227W, strain vid30, stronger effect = lower value",0.98 (inactive)
same,normalized growth,"locus YGL240W, strain doc1, stronger effect = lower value",0.985 (inactive)
same,normalized growth,"locus YGL248W, strain PDE1, stronger effect = lower value",0.935 (inactive)
same,normalized growth,"locus YGL253W, strain hxk2, stronger effect = lower value",0.97 (inactive)
same,normalized growth,"locus YGR135W, strain pre9, stronger effect = lower value",0.905 (inactive)
same,normalized growth,"locus YGR252W, strain gcn5, stronger effect = lower value",0.86 (inactive)
same,normalized growth,"locus YHR013C, strain ard1, stronger effect = lower value",0.968 (inactive)
same,normalized growth,"locus YHR027C, strain rpn1, stronger effect = lower value",0.991 (inactive)
same,normalized growth,"locus YHR030C, strain SLT2, stronger effect = lower value",0.972 (inactive) and 0.893 (inactive)
same,normalized growth,"locus YHR079C, strain IRE1 (second series), stronger effect = lower value",0.972 (inactive)
same,normalized growth,"locus YHR079C, strain IRE1, stronger effect = lower value",0.864 (inactive)
same,normalized growth,"locus YHR094C, strain hxt1, stronger effect = lower value",0.97 (inactive)
same,normalized growth,"locus YHR129C, strain ARP1, stronger effect = lower value",0.938 (inactive)
same,normalized growth,"locus YHR142W, strain chs7, stronger effect = lower value",0.951 (inactive)
same,normalized growth,"locus YHR200W, strain rpn10, stronger effect = lower value",0.959 (inactive)
same,normalized growth,"locus YIL066C, strain RNR3, stronger effect = lower value",0.994 (inactive)
same,normalized growth,"locus YIL073C, strain SPO22, stronger effect = lower value",0.852 (inactive)
same,normalized growth,"locus YIL125W, strain kgd1, stronger effect = lower value",0.991 (inactive)
same,normalized growth,"locus YIR030C, strain dcg1, stronger effect = lower value",0.955 (inactive)
same,normalized growth,"locus YJL092W, strain hpr5, stronger effect = lower value",1 (inactive)
same,normalized growth,"locus YJL095W, strain BCK1 (second series), stronger effect = lower value",0.992 (inactive)
same,normalized growth,"locus YJL095W, strain BCK1, stronger effect = lower value",0.884 (inactive) and 0.878 (active)
same,normalized growth,"locus YJL115W, strain asf1, stronger effect = lower value",0.989 (inactive)
same,normalized growth,"locus YJL129C, strain trk1, stronger effect = lower value",0.937 (inactive)
same,normalized growth,"locus YJL134W, strain LCB3, stronger effect = lower value",0.979 (inactive)
same,normalized growth,"locus YJL154C, strain vps35, stronger effect = lower value",0.997 (inactive)
same,normalized growth,"locus YJL164C, strain tpk1, stronger effect = lower value",0.98 (inactive)
same,normalized growth,"locus YJL166W, strain qcr8, stronger effect = lower value",0.953 (inactive)
same,normalized growth,"locus YJL168C, strain set2, stronger effect = lower value",0.97 (inactive)
same,normalized growth,"locus YJL187C, strain SWE1 (second series), stronger effect = lower value",0.927 (inactive)
same,normalized growth,"locus YJL187C, strain SWE1, stronger effect = lower value",1.01 (inactive)
same,normalized growth,"locus YJR043C, strain POL32, stronger effect = lower value",0.974 (inactive)

# — PubChem BioAssay AID1159580 (chemical genetic matrix, 2015)
